# Reference: the supplement of paper PMC4466140
# Biological target: AgAbp1
# Experiment: SPOT peptide array binding signal intensity (averaged, normalized) (arbitrary units (background-subtracted, floor 0; scale differs between SH3 domains)); higher = stronger binding of the SH3 domain to the peptide
# Outline: (§1)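 GST-SH3 fusions from four yeast species, purified on glutathione Sepharose, were incubated at 10 μg/ml overnight at 4°C on membranes of synthetic 15-mer peptides in which cysteines were replaced with serines. Binding signal is the normalized, background-subtracted spot intensity averaged over replicates, in domain-specific arbitrary units.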
row,Binder,SPOT peptide array binding signal intensity
1,YSRKKLPVVLSKMTL,68

# Biological target: AgBbc1
# Experiment: as above
# Outline: as §1
row,Binder,SPOT peptide array binding signal intensity
1,YSRKKLPVVLSKMTL,21.5

# Biological target: AgBem1-D1
# Experiment: as above
# Outline: as §1
row,Binder,SPOT peptide array binding signal intensity
1,YSRKKLPVVLSKMTL,45.5

# Biological target: AgBzz1-D1
# Experiment: as above
# Outline: as §1
row,Binder,SPOT peptide array binding signal intensity
1,YSRKKLPVVLSKMTL,82.5

# Biological target: AgBzz1-D2
# Experiment: as above
# Outline: as §1
row,Binder,SPOT peptide array binding signal intensity
1,YSRKKLPVVLSKMTL,43.5

# Biological target: AgCyk3
# Experiment: as above
# Outline: as §1
row,Binder,SPOT peptide array binding signal intensity
1,YSRKKLPVVLSKMTL,3

# Biological target: AgFus1
# Experiment: as above
# Outline: as §1
row,Binder,SPOT peptide array binding signal intensity
1,YSRKKLPVVLSKMTL,109

# Biological target: AgHof1
# Experiment: as above
# Outline: as §1
row,Binder,SPOT peptide array binding signal intensity
1,YSRKKLPVVLSKMTL,28.8

# Biological target: AgHse1
# Experiment: as above
# Outline: as §1
row,Binder,SPOT peptide array binding signal intensity
1,YSRKKLPVVLSKMTL,126

# Biological target: AgLsb1
# Experiment: as above
# Outline: as §1
row,Binder,SPOT peptide array binding signal intensity
1,YSRKKLPVVLSKMTL,223

# Biological target: AgLsb4
# Experiment: as above
# Outline: as §1
row,Binder,SPOT peptide array binding signal intensity
1,YSRKKLPVVLSKMTL,12

# Biological target: AgMyo5
# Experiment: as above
# Outline: as §1
row,Binder,SPOT peptide array binding signal intensity
1,YSRKKLPVVLSKMTL,3.25

# Biological target: AgNbp2
# Experiment: as above
# Outline: as §1
row,Binder,SPOT peptide array binding signal intensity
1,YSRKKLPVVLSKMTL,48.5

# Biological target: AgRvs167
# Experiment: as above
# Outline: as §1
row,Binder,SPOT peptide array binding signal intensity
1,YSRKKLPVVLSKMTL,3.5

# Biological target: AgSho1
# Experiment: as above
# Outline: as §1
row,Binder,SPOT peptide array binding signal intensity
1,YSRKKLPVVLSKMTL,190

# Biological target: AgSla1-D1-D2
# Experiment: as above
# Outline: as §1
row,Binder,SPOT peptide array binding signal intensity
1,YSRKKLPVVLSKMTL,57

# Biological target: AgSla1-D3
# Experiment: as above
# Outline: as §1
row,Binder,SPOT peptide array binding signal intensity
1,YSRKKLPVVLSKMTL,14.5

# Biological target: CaAbp1-D1
# Experiment: as above
# Outline: as §1
row,Binder,SPOT peptide array binding signal intensity
1,YSRKKLPVVLSKMTL,444

# Biological target: CaAbp1-D2
# Experiment: as above
# Outline: as §1
row,Binder,SPOT peptide array binding signal intensity
1,YSRKKLPVVLSKMTL,126

# Biological target: CaBbc1
# Experiment: as above
# Outline: as §1
row,Binder,SPOT peptide array binding signal intensity
1,YSRKKLPVVLSKMTL,15.8

# Biological target: CaBem1-D1
# Experiment: as above
# Outline: as §1
row,Binder,SPOT peptide array binding signal intensity
1,YSRKKLPVVLSKMTL,35.5

# Biological target: CaBzz1-D1
# Experiment: as above
# Outline: as §1
row,Binder,SPOT peptide array binding signal intensity
1,YSRKKLPVVLSKMTL,197

# Biological target: CaBzz1-D2
# Experiment: as above
# Outline: as §1
row,Binder,SPOT peptide array binding signal intensity
1,YSRKKLPVVLSKMTL,92.2

# Biological target: CaCyk3
# Experiment: as above
# Outline: as §1
row,Binder,SPOT peptide array binding signal intensity
1,YSRKKLPVVLSKMTL,8

# Biological target: CaFus1
# Experiment: as above
# Outline: as §1
row,Binder,SPOT peptide array binding signal intensity
1,YSRKKLPVVLSKMTL,166

# Biological target: CaHof1
# Experiment: as above
# Outline: as §1
row,Binder,SPOT peptide array binding signal intensity
1,YSRKKLPVVLSKMTL,2

# Biological target: CaHse1
# Experiment: as above
# Outline: as §1
row,Binder,SPOT peptide array binding signal intensity
1,YSRKKLPVVLSKMTL,17.2

# Biological target: CaLsb1
# Experiment: as above
# Outline: as §1
row,Binder,SPOT peptide array binding signal intensity
1,YSRKKLPVVLSKMTL,16

# Biological target: CaLsb4
# Experiment: as above
# Outline: as §1
row,Binder,SPOT peptide array binding signal intensity
1,YSRKKLPVVLSKMTL,25.5

# Biological target: CaMyo5
# Experiment: as above
# Outline: as §1
row,Binder,SPOT peptide array binding signal intensity
1,YSRKKLPVVLSKMTL,4.75

# Biological target: CaNbp2
# Experiment: as above
# Outline: as §1
row,Binder,SPOT peptide array binding signal intensity
1,YSRKKLPVVLSKMTL,143

# Biological target: CaRvs167
# Experiment: as above
# Outline: as §1
row,Binder,SPOT peptide array binding signal intensity
1,YSRKKLPVVLSKMTL,16.7

# Biological target: CaRvs167-3
# Experiment: as above
# Outline: as §1
row,Binder,SPOT peptide array binding signal intensity
1,YSRKKLPVVLSKMTL,11.5

# Biological target: CaSho1
# Experiment: as above
# Outline: as §1
row,Binder,SPOT peptide array binding signal intensity
1,YSRKKLPVVLSKMTL,131

# Biological target: CaSla1-D1-D2
# Experiment: as above
# Outline: as §1
row,Binder,SPOT peptide array binding signal intensity
1,YSRKKLPVVLSKMTL,264

# Biological target: CaSla1-D3
# Experiment: as above
# Outline: as §1
row,Binder,SPOT peptide array binding signal intensity
1,YSRKKLPVVLSKMTL,131

# Biological target: ScAbp1
# Experiment: as above
# Outline: as §1
row,Binder,SPOT peptide array binding signal intensity
1,YSRKKLPVVLSKMTL,108

# Biological target: ScBbc1
# Experiment: as above
# Outline: as §1
row,Binder,SPOT peptide array binding signal intensity
1,YSRKKLPVVLSKMTL,11

# Biological target: ScBem1-D1
# Experiment: as above
# Outline: as §1
row,Binder,SPOT peptide array binding signal intensity
1,YSRKKLPVVLSKMTL,31

# Biological target: ScBzz1-D1
# Experiment: as above
# Outline: as §1
row,Binder,SPOT peptide array binding signal intensity
1,YSRKKLPVVLSKMTL,67.5

# Biological target: ScBzz1-D2
# Experiment: as above
# Outline: as §1
row,Binder,SPOT peptide array binding signal intensity
1,YSRKKLPVVLSKMTL,75

# Biological target: ScCyk3
# Experiment: as above
# Outline: as §1
row,Binder,SPOT peptide array binding signal intensity
1,YSRKKLPVVLSKMTL,9

# Biological target: ScFus1
# Experiment: as above
# Outline: as §1
row,Binder,SPOT peptide array binding signal intensity
1,YSRKKLPVVLSKMTL,108

# Biological target: ScHof1
# Experiment: as above
# Outline: as §1
row,Binder,SPOT peptide array binding signal intensity
1,YSRKKLPVVLSKMTL,4.5

# Biological target: ScHse1
# Experiment: as above
# Outline: as §1
row,Binder,SPOT peptide array binding signal intensity
1,YSRKKLPVVLSKMTL,370

# Biological target: ScLsb1
# Experiment: as above
# Outline: as §1
row,Binder,SPOT peptide array binding signal intensity
1,YSRKKLPVVLSKMTL,191

# Biological target: ScLsb2
# Experiment: as above
# Outline: as §1
row,Binder,SPOT peptide array binding signal intensity
1,YSRKKLPVVLSKMTL,1100

# Biological target: ScLsb3
# Experiment: as above
# Outline: as §1
row,Binder,SPOT peptide array binding signal intensity
1,YSRKKLPVVLSKMTL,24.5

# Biological target: ScLsb4
# Experiment: as above
# Outline: as §1
row,Binder,SPOT peptide array binding signal intensity
1,YSRKKLPVVLSKMTL,12.5

# Biological target: ScMyo3
# Experiment: as above
# Outline: as §1
row,Binder,SPOT peptide array binding signal intensity
1,YSRKKLPVVLSKMTL,6

# Biological target: ScMyo5
# Experiment: as above
# Outline: as §1
row,Binder,SPOT peptide array binding signal intensity
1,YSRKKLPVVLSKMTL,6

# Biological target: ScNbp2
# Experiment: as above
# Outline: as §1
row,Binder,SPOT peptide array binding signal intensity
1,YSRKKLPVVLSKMTL,95

# Biological target: ScPex13
# Experiment: as above
# Outline: as §1
row,Binder,SPOT peptide array binding signal intensity
1,YSRKKLPVVLSKMTL,150

# Biological target: ScRvs167
# Experiment: as above
# Outline: as §1
row,Binder,SPOT peptide array binding signal intensity
1,YSRKKLPVVLSKMTL,8.33

# Biological target: ScSho1
# Experiment: as above
# Outline: as §1
row,Binder,SPOT peptide array binding signal intensity
1,YSRKKLPVVLSKMTL,2450

# Biological target: ScSla1-D1-D2
# Experiment: as above
# Outline: as §1
row,Binder,SPOT peptide array binding signal intensity
1,YSRKKLPVVLSKMTL,300

# Biological target: ScSla1-D3
# Experiment: as above
# Outline: as §1
row,Binder,SPOT peptide array binding signal intensity
1,YSRKKLPVVLSKMTL,53.2

# Biological target: SpAbp1-D1
# Experiment: as above
# Outline: as §1
row,Binder,SPOT peptide array binding signal intensity
1,YSRKKLPVVLSKMTL,243

# Biological target: SpBbc1
# Experiment: as above
# Outline: as §1
row,Binder,SPOT peptide array binding signal intensity
1,YSRKKLPVVLSKMTL,3

# Biological target: SpBzz1-D1
# Experiment: as above
# Outline: as §1
row,Binder,SPOT peptide array binding signal intensity
1,YSRKKLPVVLSKMTL,137

# Biological target: SpBzz1-D2
# Experiment: as above
# Outline: as §1
row,Binder,SPOT peptide array binding signal intensity
1,YSRKKLPVVLSKMTL,1.5

# Biological target: SpCyk3
# Experiment: as above
# Outline: as §1
row,Binder,SPOT peptide array binding signal intensity
1,YSRKKLPVVLSKMTL,4

# Biological target: SpHof1
# Experiment: as above
# Outline: as §1
row,Binder,SPOT peptide array binding signal intensity
1,YSRKKLPVVLSKMTL,76.8

# Biological target: SpHof1-2
# Experiment: as above
# Outline: as §1
row,Binder,SPOT peptide array binding signal intensity
1,YSRKKLPVVLSKMTL,27.2

# Biological target: SpHof1-3
# Experiment: as above
# Outline: as §1
row,Binder,SPOT peptide array binding signal intensity
1,YSRKKLPVVLSKMTL,295

# Biological target: SpHse1
# Experiment: as above
# Outline: as §1
row,Binder,SPOT peptide array binding signal intensity
1,YSRKKLPVVLSKMTL,77.8

# Biological target: SpLsb1
# Experiment: as above
# Outline: as §1
row,Binder,SPOT peptide array binding signal intensity
1,YSRKKLPVVLSKMTL,48

# Biological target: SpLsb4
# Experiment: as above
# Outline: as §1
row,Binder,SPOT peptide array binding signal intensity
1,YSRKKLPVVLSKMTL,40.5

# Biological target: SpMyo1
# Experiment: as above
# Outline: as §1
row,Binder,SPOT peptide array binding signal intensity
1,YSRKKLPVVLSKMTL,6

# Biological target: SpNbp2
# Experiment: as above
# Outline: as §1
row,Binder,SPOT peptide array binding signal intensity
1,YSRKKLPVVLSKMTL,49.5

# Biological target: SpPex13
# Experiment: as above
# Outline: as §1
row,Binder,SPOT peptide array binding signal intensity
1,YSRKKLPVVLSKMTL,53

# Biological target: SpRvs167
# Experiment: as above
# Outline: as §1
row,Binder,SPOT peptide array binding signal intensity
1,YSRKKLPVVLSKMTL,8.67

# Biological target: SpSla1-D1-D2
# Experiment: as above
# Outline: as §1
row,Binder,SPOT peptide array binding signal intensity
1,YSRKKLPVVLSKMTL,11.5

# Biological target: SpSla1-D3
# Experiment: as above
# Outline: as §1
row,Binder,SPOT peptide array binding signal intensity
1,YSRKKLPVVLSKMTL,41.5
